Records with an inconclusive call do not appear. Active and inactive are the calls of the source. Calls come from the whole dose curve; as a rule, active = well fitted inhibition curve with a large enough effect; inconclusive = small, poorly fitted or top-dose-only effect; inactive = no such curve, though single readings can be large or run the other way.
Test: Primary qHTS for small molecule stabilizers of the endoplasmic reticulum resident proteome: Secreted ER Calcium Modulated Protein (SERCaMP) assay (AID 1508630)
Conditions: SH-SY5Y GLuc-SERCaMP (Gaussia luciferase released on ER calcium loss) secretion, thapsigargin, luminescence; series mostly up to 38.4 µM; activity change, negative = inhibition: at the top concentration
Text: Assay Provider: Brandon K. Harvey Ph.D.
National Institute on Drug Abuse, National Institutes of Health, Baltimore, MD
Endoplasmic reticulum (ER) dysregulation is associated with human pathologies including neurodegenerative, cardiovascular, muscular, and diabetic conditions. Maintenance of ER calcium is critical for functions of the ER and its depletion can lead to loss of ER resident proteins, in a process termed exodosis. Therapeutic compounds capable of attenuating the redistribution of ER proteins under pathological conditions may slow or stop disease progression. To identify such compounds, we performed a quantitative high-throughput screen (qHTS) using the SERCaMP assay, which monitors secretion of ER resident proteins triggered by calcium depletion.
SERCaMP was initially developed as a reporter of ER calcium homeostasis using a Gaussia luciferase with a modified signal peptide and carboxy-terminus (GLuc-SERCaMP), modifications that confer secretion of the reporter in response to ER calcium depletion (Henderson et al., 2014). The assay was used to screen 9,501 compounds, including a collection of drugs approved by the FDA (US), EMA (EU), NHI (Japan), and HC (Canada) regulatory agencies (Huang et al., 2011). Since the SERCaMP reporter reflects the exodosis phenomenon (Trychta et al., 2018a), compounds identified in the screen have the potential to prevent exodosis by different mechanisms such as stabilizing ER calcium or augmenting ERS retrieval.
1. Henderson, M.J., Wires, E.S., Trychta, K.A., Richie, C.T., and Harvey, B.K. (2014). SERCaMP: a carboxy-terminal protein modification that enables monitoring of ER calcium homeostasis. Mol Biol Cell 25, 2828-2839.
2. Huang, R., Southall, N., Wang, Y., Yasgar, A., Shinn, P., Jadhav, A., Nguyen, D.T., and Austin, C.P. (2011). The NCGC pharmaceutical collection: a comprehensive resource of clinically approved drugs enabling repurposing and chemical genomics. Sci Transl Med 3, 80ps16.
3. Trychta, K.A., Back, S., Henderson, M.J., and Harvey, B.K. (2018a). KDEL Receptors Are Differentially Regulated to Maintain the ER Proteome under Calcium Deficiency. Cell Rep 25, 1829-1840 e1826.
SEQUENCE No. (1, 2, 3, etc.); […] (e.g., Cells, Incubation, Reagent, etc.); VALUE and DESCRIPTION.
1; Reagent; 5 uL; 1000 SH-SY5Y cells per wells
3; Compound; 23 nL; Control inhibitor / compound library
5; Reagent; 100 nM; Thapsigargin
7; Reagent; 1 uL; 0.5x coelenterazine
8; Detection; Luminescence; ViewLux imaging system
NOTES (numbers refer to sequence above)
1; SH-SY5Y human neuroblastoma cells stably expressing GLuc-SERCaMP (SH-SY5Y-GLuc-ASARTDL) cells were seeded in 1,536 well white tissue culture treated plates (Corning, Cat# 7464) in DMEM-high glucose-sodium pyruvate (ThermoFisher Scientific, Cat #10569) supplemented with 10% bovine growth serum (Hyclone), 10 U/ml penicillin (Gibco), 10 ug/ml streptomycin (Gibco), and 20 mM HEPES.
2; Assay plates were incubated for 5 hour at 37C in a humidified incubator containing 5% CO2.
3; qHTS libraries (23 nl, final concentrations of 1.53 uM, 7.67 uM, 38.3 uM) or controls (neutral control: DMSO, positive control: dantrolene) were added using a Kalypsis pin-tool Robotic System equipped with 1536 pinheads.
4; Cells were then incubated for 16 hours at 37C, 5% CO2.
5; Thapsigargin was added at 100 nM to deplete ER calcium stores.
6; Cells were incubated for 4 hour (37 °C, 5% CO2)
7; Gaussia luciferase in the medium was measured by adding 1 ul of 0.5x coelenterazine (final concentration 0.07x) prepared in Gaussia Luciferase Glow Assay Buffer (Pierce), without addition of the Cell Lysis Buffer Reagent.
8; Luminescence was measured using a ViewLux […] CCD imaging system (Perkin Elmer) equipped with clear filters. […] The same controls were also used for the calculation of the Z' factor, a measure of assay quality control, as previously described (Zhang et al., 1999). […]
% is set by controls: 0 for no effect and ±100 for the full control effect.

SMILES	activity change, negative = inhibition	Potency
CCCCCCCCCCCCCC(=O)N[C@H](CO)[C@H](O)c1ccc([N+](=O)[O-])cc1	5.84% (inactive)	–
CCOC(=O)[C@@H](N)CCC(=O)N[C@@H](CSCc1ccccc1)C(=O)N[C@@H](C(=O)OCC)c1ccccc1	15.7% (inactive)	–
CC1(C)CC(=O)c2c(C(F)(F)F)nn(-c3ccc(C(N)=O)c(NC4CCC(O)CC4)c3)c2C1 (stereo not given)	91.2% (inactive)	–
CN(C)CCOc1ccc(-c2nc(-c3ccc4c(c3)CCC4=NO)c(-c3ccncc3)[nH]2)cc1	145% (inactive)	–
CN(C)S(=O)(=O)c1ccc2c(c1)C(=Cc1cc3c([nH]1)CCCC3)C(=O)N2	43.5% (inactive)	–
CN[C@@H]1[C@@H](O)[C@@H](O[C@@H]2[C@@H](O)[C@H](O[C@H]3O[C@H](CN)[C@@H](O)[C@H](O)[C@@H]3O)[C@@H](N)C[C@@H]2NC(=O)[C@@H](O)CN)OC[C@]1(C)O	183% (inactive)	–
CCNC(=O)c1noc(-c2cc(C(C)C)c(O)cc2O)c1-c1ccc(CN2CCOCC2)cc1	98.7% (inactive)	–
CC(C)CNc1ccnc(NCc2csc(-c3ccccc3)n2)n1	-72.8% (inactive)	–
CC(=O)NCCC(=O)N[C@@H](CCC(N)=O)C(=O)N[C@@H](CO)C(=O)N[C@@H](CCC(N)=O)C(=O)N[C@@H](CCC(N)=O)C(=O)N[C@H](C(=O)N[C@@H](Cc1ccccc1)C(=O)N[C@]1(C)CCCCCCC=CCCC[C@@](C)(C(=O)N[C@@H](CCC(N)=O)C(=O)N[C@@H](CC(N)=O)C(N)=O)NC(=O)[C@H](CC(C)C)NC(=O)[C@H](CC(C)C)NC(=O)[C@@H](CCCNC(=N)N)NC(=O)[C@H](Cc2c[nH]c3ccccc23)NC(=O)[C@H](CC(C)C)NC(=O)[C@H](CC(N)=O)NC1=O)[C@H](C)O	88.5% (inactive)	–
COc1cc2c(cc1Cc1cccc(Cl)c1F)c(=O)c(C(=O)O)cn2[C@H](CO)C(C)C	61.5% (inactive)	–
O=C(Nc1cccc2c(=O)cc(-c3nn[nH]n3)oc12)c1ccc(OCCCCc2ccccc2)cc1	246% (inactive)	–
Cc1cc(CS(=O)(=O)c2ccccc2)cc(OCc2ccc(CN3CCC[C@H]3CO)cc2)c1	-19.9% (inactive)	–
O=c1[nH]c(=O)n([C@H]2C[C@@H](O)[C@@H](CO)O2)cc1I	0% (inactive)	–
COc1cc2c(cc1OC)[C@@H]1Cc3ccc(OC)c(OC)c3CN1CC2	40.4% (inactive)	–
CC(C)c1onc(-c2c(Cl)cccc2Cl)c1COc1ccc(C=Cc2cccc(C(=O)O)c2)c(Cl)c1	-16.5% (inactive)	–
CNc1nc(Nc2ccc(C(=O)N3CCOCC3)cc2OC)ncc1Cl	221% (inactive)	–
Cc1cccc2c1CC[C@H](CN1CCC(c3c(Cl)cccc3Cl)CC1)C[C@@H]2O	50.8% (inactive)	–
Cc1cc(-c2ncc(CC(=O)Nc3ccc(-c4cnccn4)cn3)cc2C)ccn1	0% (inactive)	–
O=C(Nc1cccc(C(F)(F)F)c1)Nc1cc(S(=O)(=O)NC2CC2)ccc1-c1ccsc1	-29% (inactive)	–
Cc1ccc(NC(=O)c2cccc(N(C)C)c2)cc1NC(=O)c1ccc(O)cc1	–	inactive

SMILES	activity change, negative = inhibition	Potency
C[C@@H](O)[C@H]1C(=O)N2C(C(=O)OCOC(=O)C(C)(C)C)=C(SC3CN(C4=NCCS4)C3)[C@H](C)[C@H]12	-10.6% (inactive)	–
COC1CCC(C(=O)c2ccc3nc4c(cc3c2)CCCO4)CC1 (stereo not given)	0% (inactive)	–
CC(=O)OCC(=O)[C@@]12OC(C)(C)O[C@H]1C[C@H]1[C@@H]3C[C@H](F)C4=CC(=O)C=C[C@]4(C)[C@@]3(F)[C@@H](O)C[C@@]12C	42.4% (inactive)	–
Fc1ccc(CNc2ncnc3ccc(F)cc23)cc1	-5.39% (inactive)	–
CCOC(=O)N1CCN([N+]([O-])=NOc2cc(ON=[N+]([O-])N3CCN(C(=O)OCC)CC3)c([N+](=O)[O-])cc2[N+](=O)[O-])CC1	0.922% (inactive)	–
O=C1C(c2c(O)[nH]c3ccccc23)=Nc2ccccc21	–	inactive
CN(C)CCOc1ccc(C(=C(CCCl)c2ccccc2)c2ccccc2)cc1	31.1% (inactive)	–
CSc1cccc(Nc2ncc3cc(-c4c(Cl)cccc4Cl)c(=O)n(C)c3n2)c1	31.9% (inactive)	–
C#CCN(C)CC1=Cc2ccccc2Oc2ccccc21	15% (inactive)	–
C[C@H]1O[C@@H](n2cc(F)c(=O)[nH]c2=O)[C@H](O)[C@H]1O	38.4% (inactive)	–
C[C@@H]1CCO[C@H]2Cn3cc(C(=O)NCc4ccc(F)cc4F)c(=O)c(O)c3C(=O)N12	40.7% (inactive)	–
Cc1ccc2c(c1)C(=O)[C@]1(O)CCN(c3ccccc3)C1=N2	77.2% (inactive)	–
Cc1ccc(S(=O)(=O)OCC(=O)Nc2ccc(C(=O)O)c(O)c2)cc1	-10.8% (inactive)	–
CC1CCN(c2cc(N3CCN(C)CC3)ccc2NC(=O)c2cc(C#N)c[nH]2)CC1	77.2% (inactive)	–
Cc1cn([C@@H]2C[C@@H](O)[C@H](CO)O2)c(=O)[nH]c1=O	-23.7% (inactive)	–
O=C1NC(=O)C(=Cc2ccc(-c3ccc(F)cc3O)o2)S1	71% (inactive)	–
Cc1cc(OCCCS(C)(=O)=O)cc(C)c1-c1cccc(COc2ccc3c(c2)OC[C@H]3CC(=O)O)c1	93.9% (inactive)	–
COc1ccc2cc1Oc1ccc(cc1)C[C@H]1c3cc(c(OC)cc3CCN1C)Oc1c(OC)c(OC)cc3c1[C@H](C2)N(C)CC3	–	inactive
CC1(COc2ccc3c(c2)ncn3-c2ccc3cccc(N4CCC(N)CC4)c3n2)COC1	140% (inactive)	–
Fc1ccc(C(c2ccc(F)cc2)N2CCN(CC=Cc3ccccc3)CC2)cc1	0% (inactive)	–

Source: PubChem BioAssay (NCATS)
